Test results as given in PubChem BioAssay AID743286 (National Center for Advancing Translational Sciences (NCATS), 2014).
In all, about 1,100 compounds went through this assay and about 340 (31%) were called active. Roughly 40% stayed inconclusive and do not appear here. The call rests on the fitted dose curve; in most records, active means well fitted inhibition curve with a large enough effect; inconclusive means small, poorly fitted or top-dose-only effect; inactive means flat fitted curve, though single readings scatter. Only a sample is shown.

molecular target: Phosphatidylinositol 5-phosphate 4-kinase type-2 alpha (Homo sapiens) (UniProt P48426); assay: qHTS for Inhibitors of PI5P4K: Confirmation in Primary Assay; details: PI5P4Kalpha enzyme, ADP-Glo luminescence, 60 min; series mostly up to 76.9 µM; activity change, negative = inhibition: at the top concentration; further: nearly all actives have a fitted effect of over 65% in size
Source text: In addition to finding PI5P, we discovered the type II phosphatidylinositol 5-phosphate 4-kinase (PI5P4K) family (alpha, beta, gamma isoforms) that catalyze the conversion of PI5P to PI(4,5)P2. Alternatively, PI(4,5)P2 can also be synthesized through phosphatidylinositol-4-phosphate (PI4P) by the type I phosphatidylinositol 4-phosphate 5-kinases (PI4P5K). These PI5P4K enzymes therefore represent one way by which cells can regulate endogenous PI5P levels and play important roles in insulin signaling and in stress responses. […] A qHTS PI5P4K-alpha ADP-Glo assay was developed to identify specific modulators of human PI5P4K, phosphatidylinositol-5-phosphate 4-kinase (Type II PIPK). This assay was screened against the MLSMR containing ~400,000 small molecules (PubChem AID 652105). To confirm that the hits were not interacting with the detection enzyme system, a 1536-well counterscreen against the ADP-Glo kit (Promega) was utilized, as described in Davis et al., 2013 [1]. Davis et al., PLoS One. 2013;8(1):e54127. NIH Chemical Genomics Center [NCGC] NIH Molecular Libraries Probe Centers Network [MLPCN] MLPCN Grant: MH096575 Assay Submitter (PI): Atsuo Sasaki, Beth Israel Deaconess Medical Center
2 microL of PI5P4Kalpha/substrate buffer (columns 1-2, 5-48) are dispensed into Greiner white solid bottom 1536-well assay plates; column 3 receives only PI5P4Kalpha buffer as 0x substrate controls; column 4 receives only substrate buffer as 0x PI5P4Kalpha controls. Final assay buffer consists of 0.038 M HEPES pH 7.4, 0.28 mM EGTA, 0.1% CHAPS, and 5% DMSO (final concentration). Compounds are then transferred via Kalypsys pin tool equipped with 1536-pin array (10 nL slotted pins, V&P Scientific, San Diego, CA). Following addition of compound, 1 microL of ATP (5 microM final concentration, all columns) is added to initiate the reaction. ATP is diluted in an assay buffer consisting of 0.02 M HEPES pH 7.4, 60 mM MgCl2, 15 microM ATP, and 0.1% CHAPS. The plates are then incubated at room temperature for 60 minutes. ADP-Glo reagent 1 is added (2 microL) and plates incubated for 45 minutes, before ADP-Glo reagent 2 (4 microL) is added and plates incubated for 30 minutes. They are then transferred to a ViewLux high-throughput CCD imager (PerkinElmer) wherein single end-point measurements of luminescence are acquired using a clear filter.
On the % scale 0 is the no-effect control and ±100 the full control effect; potency means the concentration at half of the fitted maximal effect.

Phosphatidylinositol 5-phosphate 4-kinase type-2 alpha (Homo sapiens), sequence (P48426 whole entry, looked up, canonical isoform): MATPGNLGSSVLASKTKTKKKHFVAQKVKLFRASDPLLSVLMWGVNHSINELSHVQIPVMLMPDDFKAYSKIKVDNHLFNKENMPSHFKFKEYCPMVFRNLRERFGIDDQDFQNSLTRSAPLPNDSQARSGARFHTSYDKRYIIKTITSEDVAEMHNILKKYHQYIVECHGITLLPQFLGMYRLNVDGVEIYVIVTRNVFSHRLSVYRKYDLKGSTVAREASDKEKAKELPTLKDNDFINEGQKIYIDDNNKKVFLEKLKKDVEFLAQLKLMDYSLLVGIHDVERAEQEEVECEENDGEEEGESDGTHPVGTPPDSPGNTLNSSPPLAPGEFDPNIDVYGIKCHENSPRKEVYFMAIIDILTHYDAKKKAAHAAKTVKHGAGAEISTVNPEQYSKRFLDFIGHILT

Structure (SMILES)	activity change, negative = inhibition	Potency
CN(C)C(=S)NCc1ccccc1	0.0461% (inactive)	
N#CC1=C2SCN(c3ccccc3)CN2C(=O)CC1c1ccccc1Cl (centres undefined)		25.1 µM (active)
CCCn1c(SCC(=O)N2c3ccccc3Sc3ccccc32)nc2c1c(=O)n(C)c(=O)n2C	-3.15% (inactive)	
CC(C)N(CCC(=O)c1ccc2ccccc2c1)Cc1ccccc1	-9.41% (inactive)	
O=C(NCCN1CCN(c2ccccc2)CC1)C1CCCN(S(=O)(=O)c2cnc[nH]2)C1 (centres undefined)	3.17% (inactive)	
O=C(NCc1ccco1)c1cc2ccc(O)cc2oc1=O		14.1 µM (active)
Cc1cccc(-n2c(SCC(N)=O)nc3c(c2=O)C2(CCCC2)Cc2ccccc2-3)c1	3.23% (inactive)	
O=C(c1ccc2nc(-c3ccco3)c(-c3ccco3)nc2c1)N1CCN(c2ncccn2)CC1		12.6 µM (active)
O=C(c1cccnc1)N(c1cc2sc(=O)oc2c2ccccc12)S(=O)(=O)c1ccccc1	-17.1% (inactive)	
Cc1cc2nc(NC(=O)C3(C)CCN3C(=O)C(C)C)[nH]c2cc1C (centres undefined)	-17.4% (inactive)	
CCN(CC)CCCCCC(=O)Nc1ccccc1C(=O)Nc1ccccc1	0.323% (inactive)	
Cc1nc2ccccc2nc1OCC(=O)NCc1ccc2c(c1)OCO2	-6.61% (inactive)	
N#Cc1c(SCC(=O)Nc2nc3ccc(Br)cc3s2)sc2c(O)cc(=O)[nH]c12		4.47 µM (active)
CN(C(=O)c1ccc(Br)o1)C1CCS(=O)(=O)C1 (centres undefined)	6.38% (inactive)	
COCc1cc(N2CCCCC2)nc(-c2ccccc2)n1	0.478% (inactive)	
CCn1c(CC(=O)Nc2ccccc2F)nnc1SCC(=O)NC1CCCCC1	1.05% (inactive)	
COCCNC(=O)Nc1ccc2nc(-c3ccco3)c(-c3ccco3)nc2c1		6.31 µM (active)
COc1ccc(Cl)cc1C(Nc1cccnc1)c1ccc2cccnc2c1O (centres undefined)		12.6 µM (active)
CC1(C)Cc2cccc(OCC(=O)NCCOc3ccccc3)c2O1	-1.33% (inactive)	
C[C@H]1CN=C(Nc2ccccc2)N1CCCC1CCCCC1	-0.725% (inactive)	
COc1ccc(-c2csc(NC(=O)c3ccccc3F)c2C(=O)O)cc1	-21.7% (inactive)	
Cc1nc(CS(=O)(=O)c2ccccc2)cc(N2CCOCC2)n1	1.26% (inactive)	

Structure (SMILES)	activity change, negative = inhibition	Potency
COc1ccc(N(C(=O)c2ccccc2)S(=O)(=O)c2cccs2)cc1	-2.58% (inactive)	
Cc1ccc2c(c1)N(CC(=O)N1CCCCCC1)C(=O)C(C)O2 (centres undefined)	-5.68% (inactive)	
NC(=S)c1cc2ccc(O)cc2oc1=O		14.1 µM (active)
C#CCN1C(=O)S/C(=C\c2ccc(-c3ccc(C(=O)O)cc3C)o2)C1=O		12.6 µM (active)
CCN1CCN(C(=O)Cn2nc(-c3ccc(Cl)cc3)ccc2=O)CC1	7.36% (inactive)	
C[C@H](NC(=O)c1nc[nH]c1C(=O)N[C@@H](C)C(=O)OC(C)(C)C)C(=O)OC(C)(C)C	2.51% (inactive)	
COc1ccc2[nH]c(=O)c(CN(Cc3nnnn3Cc3ccco3)C3CCCCC3)cc2c1	-6.21% (inactive)	
COC(=O)CSc1nc(C)cc(C)n1	1.95% (inactive)	
Cc1ccc(C)c(NC(=O)c2ccc3c(c2)N(Cc2ccc(F)cc2)C(=O)CS3=O)c1 (centres undefined)	-0.517% (inactive)	
NS(=O)(=O)c1ccc(NC(=O)c2ccc(S(=O)(=O)N3CCc4ccccc43)cc2)cc1		14.1 µM (active)
O=C(Cn1cnc2c(OCc3ccccc3)ncnc21)NCc1nc2ccccc2[nH]1	0.539% (inactive)	
Oc1cc2c(cc1C(c1ccc(Cl)c(Cl)c1)N1CCCC1)OCO2 (centres undefined)		12.6 µM (active)
COc1ccc(Br)cc1C(=O)Nc1cccc(NC(=O)c2ccco2)c1	-7.07% (inactive)	
COc1ccccc1N1CCN(C(=O)c2ccc(C(C)(C)C)cc2)CC1	0.452% (inactive)	
Cc1ccc(-c2cc(C(=O)O)c3cc(Br)ccc3n2)o1		25.1 µM (active)
COCCn1nnnc1C(c1cc2cc(OC)c(OC)cc2[nH]c1=O)N1CCN(c2ccc(O)cc2)CC1 (centres undefined)	-13.5% (inactive)	
Cc1ccccc1CNC(=O)c1ccc2nc([C@@H]3O[C@H](CO)[C@H](O)[C@H](O)[C@H]3O)[nH]c2c1	1.11% (inactive)	
C[C@H](NC(=O)c1cc2c(cn1)[nH]c1ccccc12)C(=O)O		10 µM (active)
Cc1nn(-c2ccccc2)c2nc(=O)n(-c3ccccc3)cc12	-3.35% (inactive)	
N#CC1=C2SCN(c3ccc(F)cc3)CN2C(=O)CC1c1cccc(F)c1 (centres undefined)		20 µM (active)
O=C(NC1CCCC1)C(c1ccncc1)N(C(=O)c1csnn1)c1ccccc1F (centres undefined)	2.88% (inactive)	
Cc1cc(Oc2ccc(C#N)cc2)nc(NCc2ccccc2)n1	-2.08% (inactive)	

Structure (SMILES)	activity change, negative = inhibition	Potency
COc1cc(Br)cc(CNc2ccc(F)c([N+](=O)[O-])c2)c1O	4.43% (inactive)	
CCCCOc1ccc(S(=O)(=O)NC(=O)C2(C)CCN2C(=O)CCc2ccccc2)cc1 (centres undefined)	2.58% (inactive)	
COCCCNC(=O)c1ccc2c(=O)n(CC3CCCO3)c(=S)[nH]c2c1 (centres undefined)	-8.52% (inactive)	
O=C(COC(=O)Cc1ccsc1)Nc1cccc(F)c1	9.86% (inactive)	
CC1(C(=O)NS(=O)(=O)C2CC2)CCN(C(=O)c2ccccc2F)C1 (centres undefined)	-6.44% (inactive)	
COc1ccccc1CNc1nc(Nc2cccc(-c3cnco3)c2)c2sccc2n1	-16.8% (inactive)	
CCOC(=O)Nc1ccc2c(CNC(C)c3ccccc3OC)cc(=O)oc2c1 (centres undefined)	-1.24% (inactive)	
O=C(NCc1ccco1)c1c2c(nc3ccccc13)CCC2		10 µM (active)
COCc1c(C(=O)N2CCc3ccccc32)oc2ccccc12	11.8% (inactive)	
O=C(OCC(=O)N1N=C(c2ccc(Cl)cc2)CC1c1ccco1)c1cccnc1 (centres undefined)	-24.6% (inactive)	
Cn1nnnc1Sc1ncnc2scc(-c3ccccc3C(F)(F)F)c12		17.8 µM (active)
O=C(CSc1nc2c(cnn2-c2cccc(Cl)c2)c(=O)[nH]1)NCC1CCCO1 (centres undefined)	-21% (inactive)	
COc1cc(Cn2c3ccc(NC(=O)CCc4ccccc4)cc3c(=O)n2C)ccc1F	-2.41% (inactive)	
N#Cc1c(SCC(=O)Nc2nc3ccccc3s2)sc2c(O)cc(=O)[nH]c12		6.31 µM (active)
O=C(Nc1cccc2cccnc12)c1csc(COCCO)n1	-0.498% (inactive)	
Cc1csc(NC(=O)c2cc(-c3ccco3)nc3ccccc23)n1		10 µM (active)
Cc1ccc(NC(=O)Nc2cccs2)cc1	-9.22% (inactive)	
CCN1CCN(Cc2ccc(NC(=O)c3cc(NC(=O)c4cc5cccc(OC)c5o4)cc(OC)c3)cc2C(F)(F)F)CC1		25.1 µM (active)
Cc1ccn2c(NC3CCCC3)c(-c3cccs3)nc2c1	6.53% (inactive)	
O=C(Nc1nnc(SCc2ccc(Cl)cc2)s1)c1ccco1	-1.98% (inactive)	
